High-throughput results as filed in PubChem BioAssay.
Sampled rows, rich in hits. Any-hit rate of the full collection: about 3.2%.
A549 tox: Nrf2 qHTS screen for inhibitors: counterscreen for cytotoxicity. A549 ARE-Fluc cells, CellTiter-Fluor viability, 18-24 h. Potency, µM (doses to about 46 µM), usual class: inhibitors. 390,000 tested, 0.16% active. AID 504648, 2011
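A549 ARE_Fluc cells in 5% FBS OPTI-MEM were exposed to compounds in concentration-response for 18-24 h at 37 deg C. Viability was read by CellTiter-Fluor fluorescence (Ex 405/Em 525) after 30 min, before the luciferase read.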
p53 reactivation: qHTS assay for re-activators of p53 using a Luc reporter; H1299 p53-A138V BP100-luciferase reporter, luminescence, 24 h; Potency, µM (titrated, usually from 92.2 µM), usual class: activators; 320,000 tested, 0.063% active; also: nearly all actives have a fitted effect of over 45% in size
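p53-null H1299 cells stably carrying temperature-sensitive p53-A138V and a BP100-luciferase reporter were pinned with compounds (4-point, 1:5 series) and held 24 hrs at 37 deg C. Luminescence was read 10 min after detection reagent.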
Nrf2 ARE act: qHTS of Nrf2 Activators. AREc32 ARE-luciferase reporter (MCF7-derived line), luminescence, 24 h. Potency, µM (doses to about 46.1 µM), hits mostly activators. 410,000 tested, 0.31% active. AID 624171, 2012; also: nearly all actives have a fitted effect of over 65% in size
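Reporter line AREc32 (ARE-Fluc), seeded overnight in OPTI-MEM with 5% FBS; compound pin-transferred, 24 hr at 37 deg C, 5% CO2; luminescent read-out.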
Nrf2 block: Nrf2 qHTS screen for inhibitors; A549 ARE-Fluc reporter, luciferase luminescence, 18-24 h; Potency, µM (titrated, usually from 46 µM), most hits filed as inhibitors; 360,000 tested, 2.1% active; also: nearly all actives have a fitted effect of over 60% in size
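Reporter: ARE-Fluc in A549. Exposure: 18-24 h, 37 °C, 5% CO2, 5% FBS OPTI-MEM. Readouts: fluorescent cytotoxicity (CellTiter-Fluor), then luminescent Nrf2 signal after BugLite.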
IL2 activator: qHTS of IL-2 Activators; IL-2 activation reporter assay, cell-based qHTS; stimulated with anti-CD3/CD4/CD28 beads; in transgenic mouse T cells; activation, % (series mostly up to about 46 µM); 360,000 tested, 0.065% active; in the data active = activation above about 50%; inconclusive = mostly about 30% to 49%
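Using fluorescent plate cytometry, EGFP and DsRed are detected in transgenic mouse T cells stimulated 18 h at 37 degrees C with antibody-coated beads after 60 min compound pretreatment.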
BRCA1 expr up: qHTS Assay to Identify Small Molecule Activators of BRCA1 Expression. MCF7-BRCA1-FFLuc reporter, luminescence, 48 h; response scale: scaled: vehicle 0%, 10 µM genistein 100%. 380,000 tested, 1.1% active. AID 624202, 2012. Potency, µM (top dose mostly 46.1 µM), most hits filed as activators; also: nearly all actives have a fitted effect of over 80% in size
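MCF7 cells carrying a BRCA1-firefly luciferase reporter (2000 cells/well, phenol-red free MEM) were attached for 2 h at 37 °C, then given compounds for 48 h. Luminescence was read 15 min after luciferase reagent; activity normalized to genistein (10 microM) and DMSO.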
Numbers stand for hits; 0 = inactive; ? = inconclusive; - = no result shown; [ ] = dose if it differs, or a comment. Unless noted, calls follow the shape of the dose curve; as a rule, active = well fitted curve in the direction sought with a large enough effect; inconclusive = small, poorly fitted or top-dose-only effect, or another doubt; inactive = no such curve, though single readings can be large; an effect the other way counts as inactive or inconclusive.

SMILES	A549 tox	p53 reactivation	Nrf2 ARE act	Nrf2 block	IL2 activator	BRCA1 expr up
COc1ccc(OC)c(-c2csc(NC(=O)Cn3[nH]c(=O)c4ccccc4c3=O)n2)c1	0	0	0	10.3µM	0	0
COC(=O)/C(=C\c1cccnc1)NC(=O)c1ccc(OCc2ccccc2)cc1	0	0	0	16.4µM	0	0
Cc1nn(-c2ccccc2)c2c1cc1c(=O)[nH]c(=O)nc-1n2-c1cccc(Cl)c1	0	-	0	0	-	0
CCc1ccc(CNCc2c(C(=O)O)n(Cc3cccc(F)c3)c3cc(OC)ccc23)cc1	?	-	0	0	-	-
CC(C)(C)OC(=O)N(CCc1ccccc1)Cc1ccccc1OCc1cccc(NC(=O)C2CCCC2)c1	0	-	0	0	0	0
CCOC(=O)c1ccccc1NS(=O)(=O)c1ccccc1	?	0	0	23µM	0	0
CC(=O)NC(=S)Nc1cc(C(F)(F)F)ccc1N1CCOCC1	0	0	0	25.9µM	0	0
C/C(=N\NC(=O)c1nnn(-c2nonc2N)c1-c1ccccc1)c1ccccc1O	0	0	0	4.61µM	0	0
CC(/C=C/c1ccco1)=N/NC(=O)CNc1ccccc1C	0	0	0	0	0	0
CC12CC(c3ccccc3O1)N(C(=O)c1ccco1)C(=S)N2c1ccc(F)cc1 (configuration not stated)	?	0	0	16µM	0	0
CCOC(=O)c1ccc(NC(=O)CS(=O)(=O)Cc2nc(-c3ccc(C)cc3)oc2C)cc1	0	-	0	0	-	-
Cc1ccc(C(=O)n2nc(-c3ccco3)nc2N)cc1	0	0	0	?	0	0
COc1cc(OC)c(NC(=O)Cn2c(=O)c(C(F)(F)F)nc3ccccc32)cc1Cl	0	-	0	0	-	0
CCOC(=O)CNC(=O)c1ccc(-c2nn(C)c(=O)c3ccccc23)cc1	0	-	0	0	-	0
COC(=O)CNC(=O)Nc1cc(C(=O)NCc2ccc(C)cc2)ccc1N1CCCC1	0	-	0	-	-	-
NCCc1nc2cccnc2n1-c1ccccc1	0	-	0	-	-	0
O=C(Nc1ccccc1OC(F)F)c1cc2c(s1)CCC2	0	?	0	?	0	0
O=C(NCCc1csc(-c2ccc(C(F)(F)F)cc2)n1)c1cccs1	0	0	0	25.9µM	0	0
CN(C)c1ccc(/C=N\Nc2ccccn2)cc1	0	0	0	?	0	?
CC(=O)c1sc(NC(=O)c2ccc(C)c(C)c2)nc1C	0	?	0	?	0	?
Cc1cc(NC(=O)/C(C#N)=C/c2ccc(-c3cccc(C(F)(F)F)c3)o2)n(-c2ccccc2)n1	0	0	0[9.22 µM]	0	0	0
CN(C(=O)COc1ccccc1C(=O)NCCOc1ccccc1)c1ccccc1	?	0	0	14.6µM	0	0
NC(=O)c1cc2ccccc2o/c1=N\NC(=O)c1ccccc1O	0	0	0	8.2µM	0	0
O=C(/C=C/c1ccccc1)NC(NC(=S)Nc1ccc(C(=O)O)cc1)C(Cl)(Cl)Cl (configuration not stated)	0	0	0	0	0	0
Cc1cccc(C)c1OCC(=O)Nc1cccc(S(=O)(=O)N2CCCCCC2)c1	-	-	0	-	0	0
SMILES	A549 tox	p53 reactivation	Nrf2 ARE act	Nrf2 block	IL2 activator	BRCA1 expr up
CC1=C(C(=O)OC2CCCCCCC2)C(c2cccc(O)c2)NC(=O)N1 (configuration not stated)	0	0	0	25.9µM	0	0
Cc1nn(-c2ccccc2)c(C)c1C(=O)OCC(=O)c1c(N)n(CC(C)C)c(=O)n(C)c1=O	?	0	0	5.8µM	0	0
CN(C)CCN(C(=O)c1ccco1)c1nc2c(F)cc(F)cc2s1	0	-	0	?	-	-
Cc1cc(S(=O)(=O)N(Cc2ccc(C(C)C)cc2)CC2CCCO2)ccc1-n1cnnn1 (configuration not stated)	0	0	0	23µM	0	0
CC(C)(C)OC(=O)N(CCc1ccccc1)Cc1ccccc1OCc1cccc(NC(=O)C2CC2)c1	0	-	0	20.6µM	0	0
Cc1nc2ccc(NC(=O)N3CCCCC3)cc2s1	0	0	0	?	0	11.2µM
COc1ccc(CC(=O)Nc2cccc(Cl)c2C)cc1S(=O)(=O)N1CCOCC1	0	0	0	0	0	0
Nc1c(-c2ccc3c(c2)OCCO3)oc2ccccc2c1=O	0	?	0	?	0	2.5µM
